In PubChem BioAssay (EPA / NIEHS) one finds AC50 and outcome data, which are given here for 33 molecules.

In general, AC50 refers to the concentration giving half of the maximal activity seen.

Where “and” joins values, the source holds several entries; their conditions need not be identical. Equal entries are not always repeated. Some compounds were tested as several samples or in several runs, with calls that do not always agree. Calls of active or inactive are those of the source. The calls were made as follows: active = hit-call score of the fitted dose curve at least 0.9, where 1 is the maximum; inactive = score below 0.9.

The nature of this experiment: CCTE_Shafer_MEA_dev_per_network_spike_spike_percent: CCTE's Neural Network Formation Assay for Percent of Spikes in a Network Spike, Shafer Lab (AID 2284054). The procedure: CCTE_Shafer_MEA_dev assay is conducted using Axion Biosystems 48 well microelectrode array (MEA) plates and Maestro recording system. Each well of the MEA plate contains a grid of 16 microelectrodes embedded in the culture surface. Electrically active cells, such as neurons, can be cultured over the electrodes, and electrical activity in these cells can be recorded extracellularly. The spontaneous firing of neurons is captured from each electrode on a microsecond timescale providing both temporally and spatially precise data. […] The CCTE_Shafer_MEA_dev assay uses primary cultures of rat cortical neurons. Recordings are made on days post-plating 5, 7, 9 and 12. As these cultures mature over time, neural networks develop functional activity and form cohesive networks in which electrical activity can be highly coordinated. CCTE_Shafer_MEA_dev_per_network_spike_spike_percent is 1 of 19 assay components of the CCTE_Shafer_MEA_dev assay. It measures the percent of spikes (action potential firings) in a network spike (temporally-clustered group of spikes across multiple electrodes) as the number of spikes that occur within a 0.05 s time window at the peak of a network spike divided by the total number of spikes during a recording in a microelectrode array (MEA) using Axion Biosystems Maestro 768 channel amplifier with the AxIS adaptive spike detector. To collapse across multiple recordings made on days post-plating 5, 7, 9 and 12, the trapezoidal area-under-the-curve of the component is calculated.Data from the assay component CCTE_Shafer_MEA_dev_per_network_spike_spike_percent was analyzed into 1 assay endpoint. This assay endpoint, CCTE_Shafer_MEA_dev_per_network_spike_spike_percent, was analyzed in the negative analysis fitting direction relative to DMSO as the negative control and baseline of activity. Using a type of functional reporter, gain or loss-of-signal activity can be used to understand electrical activity.
On the day prior to culture, each well was coated thoroughly with 150 uL of 0.05% polyethyleneimine (PEI, Sigma Cat P3143) in 50 mM HEPES (Sigma Cat H7523) at a pH of 8. The plate was incubated at 37C for one hour. PEI was rinsed out with 500 uL of sterile water three times. Plates were stored at 4C until the day of culture. This culture was plated at a seeding density of 1.5 x 10^5 cells/well on a 48-well MEA plate, prepared as described above. Cells were administered via a 25 uL media/laminin ([…]; Sigma Cat L2020-1MG) drop directly onto the microelectrode array, as adding the cells with the laminin results in better attachment than pre-coating with laminin. After 2 hours, an additional 475 uL of cortical media was added and the cells returned to the incubator. Exposure starts at day 0 of plating and is continued over twelve days of network development until the experiment is terminated. Cells are fed with fresh medium on DIV 5 and 9, following the recordings on those days. The entire volume of media in the well is exchanged and any vehicle or compound treatment is renewed. Complete details are found in OP-NHEERL/ISTD/SBB/TJS/2015-03-r0 (available on request, email shafer.tim@epa.gov). Measurement of the electrical activity is non-invasive, and recordings can be made from the same plate over multiple different days of the culture. In cortical neurons, this allows for the measurement of extracellular action potentials over the period during which networks form in the MEA plate.
As to `CON=C(C(=O)OC)c1ccccc1CON=C(C)c1cccc(C(F)(F)F)c1`, the AC50 is 981 nM (active) and 686 nM (active).
Turning to `CSC1=N[C@@](C)(c2ccccc2)C(=O)N1Nc1ccccc1`, the result was inactive.
As to `CN(C)[C@@H]1C(=O)C(C(N)=O)=C(O)[C@@]2(O)C(=O)C3=C(O)c4c(O)cccc4[C@@](C)(O)[C@H]3[C@H](O)[C@@H]12`, the AC50 was 89.4 µM (active).
Turning to `CCCSP(=O)(OCC)Oc1ccc(Br)cc1Cl` (stereo unspecified), the result was inactive.
On to `CCOP(=O)(NC(C)C)Oc1ccc(SC)c(C)c1` (stereo unspecified), for which the AC50 was 11.7 µM (active) and the result was inactive.
For the molecule `COP(=O)(OC)C(O)C(Cl)(Cl)Cl` (stereo unspecified), the AC50 was 50 µM (active) and 15 µM (active).
For `C=C(C)[C@H]1Cc2c(ccc3c2O[C@@H]2COc4cc(OC)c(OC)cc4[C@@H]2C3=O)O1`, the AC50 is 16.8 nM (active) and 13.3 nM (active).
For the molecule `CC(=NC#N)N(C)Cc1ccc(Cl)nc1`, the call was inactive.
In the case of `CN1COCN(Cc2cnc(Cl)s2)C1=N[N+](=O)[O-]`, the outcome was inactive.
The same measure, in the same setting: the value for `CCOP(=S)(OCC)SCCSCC` was “inactive”.
On the same count and under the same terms, the value for `CC1=NNC(=O)N(/N=C/c2cccnc2)C1` was “inactive”.
On the same count and under the same terms, the value for `S=C1NCCN1` was “inactive”.
For `CCOP(=S)(OCC)OC(Cl)C(Cl)(Cl)Cl` (stereo unspecified), the AC50 is 26.7 µM (active) and 18.6 µM (active).
As for `COP(=O)(NC(C)=O)SC` (stereo unspecified), the result was inactive.
Regarding `CC(C)=CC1C(C(=O)OCN2C(=O)C3=C(CCCC3)C2=O)C1(C)C` (stereo unspecified), the result was inactive.
For `CCOP(=O)(SC(C)CC)N1CCSC1=O` (stereo unspecified), the molecule was called inactive.
For the molecule `CCOP(=S)(OCC)Oc1ccc2c(C)c(Cl)c(=O)oc2c1`, the AC50 is 82.2 µM (active).
`CC(Oc1cccc(Cl)c1)C(=O)O` (stereo unspecified): the call was inactive.
For `CCOP(=S)(OCC)Oc1cc(C)nc(C(C)C)n1`, the outcome was inactive and the AC50 was 77 µM (active).
`CC(C)[C@H](C(=O)O[C@H](C#N)c1cccc(Oc2ccccc2)c1)c1ccc(Cl)cc1`: the AC50 is 0.732 µM (active).
Regarding `COP(=O)(OC)OC(Br)C(Cl)(Cl)Br` (stereo unspecified), the AC50 is 8.6 µM (active) and 12 µM (active).
Turning to `O=[N+]([O-])c1cc(C(F)(F)F)c(Cl)c([N+](=O)[O-])c1Nc1ncc(C(F)(F)F)cc1Cl`, the AC50 is 0.742 µM (active).
As for `CCOP(=S)(OCC)Oc1ccc([N+](=O)[O-])cc1`, the molecule was called inactive.
Consider `CCOP(=S)(Oc1cnc(C(C)(C)C)nc1)OC(C)C` (stereo unspecified), for which the AC50 was 84.5 µM (active) and 23 µM (active).
Regarding `C#CCC1=C(C)C(OC(=O)C2C(C=C(C)C)C2(C)C)CC1=O` (stereo unspecified), the concentration at half-maximal activity (AC50) was 2.64 µM (active).
Regarding `CC[C@H](C)[C@H]1O[C@]2(C=C[C@@H]1C)C[C@@H]1C[C@@H](C/C=C(\C)[C@@H](O[C@H]3C[C@H](OC)[C@@H](O[C@H]4C[C@H](OC)[C@@H](NC)[C@H](C)O4)[C@H](C)O3)[C@@H](C)/C=C/C=C3\CO[C@@H]4[C@H](O)C(C)=C[C@@H](C(=O)O1)[C@]34O)O2`, the outcome was inactive and the AC50 is 0.517 µM (active).
Consider `CCCCSP(=O)(SCCCC)SCCCC`, for which the AC50 was 68.3 µM (active) and 49.9 µM (active).
`CCCSP(=O)(OCC)SCCC`: the AC50 was 24.3 µM (active) and 26.5 µM (active).
`CCOC(=O)CC(SP(=O)(OC)OC)C(=O)OCC` (stereo unspecified): the molecule was called inactive.
For `CC(C)N(C(=O)SCC(Cl)=C(Cl)Cl)C(C)C`, the concentration at half-maximal activity (AC50) is 15 µM (active).
Same read-out and setting: the value for `C[Si](Cn1cncn1)(c1ccc(F)cc1)c1ccc(F)cc1` was 20.1 µM (active).
Regarding `CCOP(=O)(OCC)Oc1cc(C)nc(C(C)C)n1`, the molecule was classed as inactive.
Turning to `C[N+]1(C)CCCCC1`, the call was inactive.
